Several values for one entry are separate records, joined by “and”; a condition that tells them apart may be missing. Equal values may be shown once. Inconclusive results are not listed. Activity calls are given as the source filed them. Unless noted, the call rests on the fitted dose curve; in most records, active means well fitted curve in the direction sought with a large enough effect; inconclusive means small, poorly fitted or top-dose-only effect, or another doubt; inactive means no such curve, though single readings can be large; an effect the other way counts as inactive or inconclusive.
Assays:
[1] = qHTS for Inhibitors of Ubiquitin-specific Protease USP2a Using CHOP2 as the Reporter: Cytotox Assay (AID 652170); further: nearly all actives have a fitted effect of over 70% in size; further: potency means the concentration at half of the fitted maximal effect
In short: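 HCT116 human colon cancer cells, 600 per well in DMEM with 10% FBS, exposed to compounds for 72 hr at 37 deg C. ATP measured by CellTiter-Glo luminescence, normalized to DMSO cells and no-cell background.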

[2] = biological target: Ubiquitin carboxyl-terminal hydrolase 2 (Homo sapiens) (UniProt O75604); assay: qHTS for Inhibitors of Ubiquitin-specific Protease USP2a Using CHOP2 as the Reporter: K484 Substrate (AID 652173);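 further: cleavage of internally quenched K48 di-ubiquitin substrate measured as rising fluorescence over time; potency means the concentration at half of the fitted maximal effect; nearly all actives have a fitted effect of over 70% in size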
Sequence of Ubiquitin carboxyl-terminal hydrolase 2 (Homo sapiens) (O75604 whole entry, looked up): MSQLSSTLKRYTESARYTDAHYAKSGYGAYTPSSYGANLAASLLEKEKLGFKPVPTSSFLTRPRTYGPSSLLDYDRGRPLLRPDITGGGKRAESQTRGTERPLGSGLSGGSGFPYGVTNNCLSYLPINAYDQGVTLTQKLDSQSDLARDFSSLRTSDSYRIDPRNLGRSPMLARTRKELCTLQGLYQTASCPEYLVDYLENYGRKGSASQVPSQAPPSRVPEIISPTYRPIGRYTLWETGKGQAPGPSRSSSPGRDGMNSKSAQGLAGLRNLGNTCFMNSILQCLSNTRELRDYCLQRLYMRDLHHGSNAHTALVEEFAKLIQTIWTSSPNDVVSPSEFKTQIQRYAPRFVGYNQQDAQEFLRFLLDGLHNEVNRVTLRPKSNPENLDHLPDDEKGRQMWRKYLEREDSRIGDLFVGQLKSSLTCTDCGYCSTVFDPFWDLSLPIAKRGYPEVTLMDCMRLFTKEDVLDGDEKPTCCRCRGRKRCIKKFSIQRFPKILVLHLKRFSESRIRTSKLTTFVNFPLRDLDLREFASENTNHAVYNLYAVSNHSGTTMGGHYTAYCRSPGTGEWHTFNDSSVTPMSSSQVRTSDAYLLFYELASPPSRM
In short: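 USP2 (dispensed at 5 nM) was pinned with compounds, then DiUb K48 internally quenched fluorescent substrate (dispensed at 100 nM) was added. The buffer was 20 mM Tris pH 8, 2 mM beta-mercaptoethanol and 0.05% CHAPS. Cleavage was read kinetically as rising fluorescence, Ex 525/Em 598.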

[3] = biological target: Calcium and integrin-binding protein 1 (Homo sapiens) (UniProt Q99828); assay: Primary qHTS for Identification of Calcium Integrin Binding Protein 1 (CIB1) Competitor (AID 1508620);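 further: GST tagged CIB1 binding a fluorescein labelled alphaIIb integrin peptide tracer; top concentration of the series differs between compounds; on the % scale 0 is the no-effect control and ±100 the full control effect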
Sequence of Calcium and integrin-binding protein 1 (Homo sapiens) (Q99828 whole entry, looked up): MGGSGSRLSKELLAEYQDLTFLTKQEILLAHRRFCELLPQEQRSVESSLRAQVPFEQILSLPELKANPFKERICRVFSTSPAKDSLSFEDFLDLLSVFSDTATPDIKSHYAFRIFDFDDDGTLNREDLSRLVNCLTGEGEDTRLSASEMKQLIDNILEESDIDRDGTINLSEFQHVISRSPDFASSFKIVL
In short: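 Fluorescence polarization competition: GST-tagged CIB1 (1 uM final) preincubated with compound 15 min at room temperature, then FITC-labelled alphaIIb peptide (100 nM final) added. After 15 min at room temperature, polarization read at Ex 480/Em 540.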

[4] = biological target: Cytochrome P450 3A4 (Homo sapiens) (UniProt P08684); assay: qHTS Assay for Inhibitors and Substrates of Cytochrome P450 3A4 (AID 884); further: on the % scale 0 is the no-effect control and ±100 the full control effect; nearly all actives have a fitted effect of over 50% in size
Sequence of Cytochrome P450 3A4 (Homo sapiens) (P08684 whole entry, looked up): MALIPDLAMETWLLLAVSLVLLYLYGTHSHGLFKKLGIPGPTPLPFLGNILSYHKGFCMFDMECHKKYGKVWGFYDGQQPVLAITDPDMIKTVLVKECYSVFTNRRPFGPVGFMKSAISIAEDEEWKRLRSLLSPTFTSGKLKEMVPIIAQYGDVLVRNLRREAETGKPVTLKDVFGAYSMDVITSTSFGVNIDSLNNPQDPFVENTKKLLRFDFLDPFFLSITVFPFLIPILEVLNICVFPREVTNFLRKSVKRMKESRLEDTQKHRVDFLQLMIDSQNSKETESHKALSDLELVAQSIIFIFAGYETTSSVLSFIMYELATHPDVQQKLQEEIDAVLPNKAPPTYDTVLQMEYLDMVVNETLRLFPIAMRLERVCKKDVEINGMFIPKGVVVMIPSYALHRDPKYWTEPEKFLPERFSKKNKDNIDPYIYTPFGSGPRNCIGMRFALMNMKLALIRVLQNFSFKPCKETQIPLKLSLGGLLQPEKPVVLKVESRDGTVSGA
In short: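 20 nM human CYP3A4 with 25 uM Luciferin-PPXE (at KM) in 200 mM KPO4, preincubated 10 min with compound; NADPH regeneration started a 60 min RT reaction. Luciferin detected by luminescence, normalized to 57 uM ketoconazole as full inhibition.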

[5] = qHTS profiling for inhibitors of Plasmodium falciparum (3D7) proliferation (AID 743322);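 further: infected erythrocytes exposed to compound for 72 h before lysis; 100% = DMSO vehicle wells and 0% = 0.29 µM artemisinin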; settings: P. falciparum 3D7 proliferation; at 28.7 µM (top of the series)
In short: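 Erythrocytes infected with P. falciparum (0.3% parasitemia, 2.5% hematocrit) incubated with compounds 72 h at 37 C, 5% CO2. Lysis with saponin/Triton buffer containing SYBR Green I, overnight at room temperature in the dark; DNA fluorescence (485/535 nm) normalised to 0.29 uM artemisinin and DMSO.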

[6] = qHTS profiling for inhibitors of Plasmodium falciparum (DD2) proliferation (AID 743323; call rule not given here); settings: lower = more inhibition; at 28.7 µM (top of the series)
In short: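 SYBR Green fluorescence (ex 485, em 535 nm) of lysed cultures gives parasite DNA content; wells normalized to artemisinin (0.29 uM) and DMSO controls. Infected red cells: 0.3% parasitemia, 2.5% hematocrit, 72 h, 37 C.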

[7] = qHTS profiling for inhibitors of Plasmodium falciparum (HB3) proliferation (AID 743324); settings: Plasmodium falciparum HB3 blood-stage proliferation; at 28.7 µM (top of the series);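 further: 100% = DMSO vehicle wells and 0% = artemisinin-treated control wells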
In short: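 P. falciparum HB3 grown in erythrocytes (0.3% parasitemia, 2.5% hematocrit final) with compound for 72 h at 37 C, 5% CO2. Parasite DNA detected by SYBR Green after saponin/triton lysis overnight; normalized to 0.29 uM artemisinin and DMSO.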

COc1c(NS(=O)(=O)c2ccc(C)cc2)cccc1C(=O)Nc1nc(-c2ccccc2)cs1
Potency [1]: 1.48 µM (active)
Potency [2]: 3.06 µM (active)
Potency [3]: inactive

Cc1ccc(S(=O)(=O)Nc2ccc(Cl)cc2C(=O)Nc2nc(-c3ccccc3)cs2)cc1
Potency [1]: 4.18 µM (active) and 5.9 µM (active)
Potency [2]: 1.09 µM (active) and 1.72 µM (active)
Potency [3]: inactive

COc1ccccc1C(=O)Nc1nc(-c2ccccc2)cs1
Potency [1]: inactive
Potency [2]: 10.9 µM (active)
Potency [3]: inactive

Cc1ccc(S(=O)(=O)Nc2cc(C(=O)Nc3nc(-c4ccccc4)cs3)ccn2)cc1
Potency [1]: inactive
Potency [2]: 6.85 µM (active)
Potency [3]: inactive

Cc1ccc(S(=O)(=O)Nc2ccccc2C(=O)Nc2nc(-c3ccccc3)c(Br)s2)cc1
Potency [1]: 5.9 µM (active)
Potency [2]: 1.22 µM (active)
Potency [3]: inactive

CC(C)C1CCC(C(=O)Nc2ccc(S(=O)(=O)Nc3nccs3)cc2)CC1 (configuration not stated)
Potency [1]: inactive
Potency [2]: 10.9 µM (active)
Potency [3]: inactive

O=C(Nc1ccc(S(=O)(=O)Nc2nccs2)cc1)[C@@H]1CC[C@H](C(=O)c2ccccc2)C1
Potency [1]: inactive
Potency [2]: 24.3 µM (active)
Potency [3]: inactive

CCCn1c(C)nc2c(NCCN3CCCCC3)nc(C)nc21
Potency [4]: inactive
Potency [3]: inactive

O=C([C@H](Cc1ccc(O[S+](=O)([O-])c2cccc3cccnc23)cc1)N[S+](=O)([O-])c1cccnc1)N1CCN(c2ccccc2)CC1
remaining parasite growth % (stronger effect = lower value) [5]: -0.283%
activity, percent of control [6]: 0.179%
remaining proliferation (% of control), lower = more inhibition [7]: -0.167%
Potency [3]: inactive

COC(=O)[C@H](Cc1ccc(O[S+](=O)([O-])c2cccc3cnccc23)cc1)N(C)[S+](=O)([O-])c1ccc2cnccc2c1
remaining parasite growth % (stronger effect = lower value) [5]: -0.184%
activity, percent of control [6]: 3.76%
remaining proliferation (% of control), lower = more inhibition [7]: 0.837%
Potency [3]: inactive

Cc1ccc(S(=O)(=O)Nc2ccccc2CNc2nc(-c3ccccc3)cs2)cc1
Potency [2]: 6.11 µM (active)
Potency [3]: inactive

O=C(Nc1ccc(S(=O)(=O)Nc2nccs2)cc1)C1CCC2(CCC2)CC1
Potency [2]: 24.3 µM (active)
Potency [3]: inactive

CC(C)(C)OC(=O)N[C@@H](Cc1ccc(O[S+](=O)([O-])c2cccnc2)cc1)C(=O)N1CCN(c2ccccc2)CC1
remaining parasite growth % (stronger effect = lower value) [5]: -0.793%
activity, percent of control [6]: 0.682%
remaining proliferation (% of control), lower = more inhibition [7]: -0.169%
Potency [3]: inactive

O=C([C@@H](Cc1ccc(O[S+](=O)([O-])c2cccnc2)cc1)N[S+](=O)([O-])c1cccc2cccnc12)N1CCN(c2ccccc2)CC1
remaining parasite growth % (stronger effect = lower value) [5]: -1.01%
activity, percent of control [6]: 0.464%
remaining proliferation (% of control), lower = more inhibition [7]: 0.336%
Potency [3]: inactive

CN1CCN(C(=O)[C@H](Cc2ccc(O[S+](=O)([O-])c3cccc4cnccc34)cc2)N[S+](=O)([O-])c2cccc3cnccc23)CC1
remaining parasite growth % (stronger effect = lower value) [5]: 10.3%
activity, percent of control [6]: 9.98%
remaining proliferation (% of control), lower = more inhibition [7]: 5.8%
Potency [3]: inactive

From PubChem BioAssay (NCATS)
